Data reported in PubChem BioAssay.
Values without a mark were called inactive. How the calls were made is not given here.

Target: Pantothenate synthetase (Mycobacterium tuberculosis (strain ATCC 25618 / H37Rv)) (UniProt P9WIL5)
Test: Coupled enzyme confirmation of inhibitors against recombinant Mtb PanC (AID 375);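 further: 0% = full reaction with vehicle and 100% = no enzyme background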
Conditions: coupled enzyme assay; at 10 µM, hits give high values

Pantothenate synthetase (Mycobacterium tuberculosis (strain ATCC 25618 / H37Rv)), sequence (P9WIL5 whole entry, looked up): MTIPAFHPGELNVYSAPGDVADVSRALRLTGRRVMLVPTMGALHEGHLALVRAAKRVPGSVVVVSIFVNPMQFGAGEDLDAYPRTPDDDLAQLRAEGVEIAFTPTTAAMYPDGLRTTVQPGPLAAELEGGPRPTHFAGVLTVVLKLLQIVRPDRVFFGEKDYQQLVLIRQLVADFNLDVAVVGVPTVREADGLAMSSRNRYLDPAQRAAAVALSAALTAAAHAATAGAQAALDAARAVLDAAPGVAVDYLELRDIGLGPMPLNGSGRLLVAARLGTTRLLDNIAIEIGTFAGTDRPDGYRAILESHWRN

Q: Which inhibition does the source give for `CCCCn1c(CN(C)Cc2ccccc2)nc2c1c(=O)n(C)c(=O)n2C` here?
A: 0%

Q: With `Cc1cc(C)n(Cc2cc(C)c(Cn3nc(C)cc3C)cc2C)n1` as the compound, how does the inhibition read?
A: 3%

Q: `COc1ccc(NC(=O)c2ccco2)cc1NC(=O)c1cccs1` was tested. Which inhibition did it give?
A: 0%

Q: How did the inhibition turn out when `CS(=O)(=O)N(Cc1nc2sc3c(c2c(=O)[nH]1)CCCC3)C1CCCCC1` was run?
A: 0%

Q: How did the inhibition turn out when `Cc1noc(C)c1CSc1nc2ccccc2s1` was run?
A: 2%

Q: `COc1ccc(CCNC(=O)c2cc3sc(Cl)cc3n2C)cc1OC` was tested. Which inhibition did it give?
A: 0%

Q: For `COc1cccc(C2CC(c3ccc(C)cc3)n3nc(N)nc3N2)c1` (stereo not drawn), which inhibition is on record?
A: 15%

Q: For `Cc1cc(C)n(-c2nnc(C)n2/N=C/c2ccco2)n1`, which inhibition is on record?
A: 1%

Q: `Cc1cc(C)c2c(C)nn(C3CCCCC3)c2n1` was tested. Which inhibition did it give?
A: 0%

Q: With `CCOCCCNC(=O)C1CCC(=O)N1CCc1ccccc1` (stereo not drawn) as the compound, how does the inhibition read?
A: 5%

Q: `O=C(NCc1ccc2c(c1)OCO2)c1cc2n(n1)C(C(F)(F)F)CC(c1ccc3c(c1)OCO3)N2` (stereo not drawn) was tested. Which inhibition did it give?
A: 0%

Q: With `CC(=O)/C(C[N+]1(C)CCCCC1)=N\O` as the compound, how does the inhibition read?
A: 3%

Q: How did the inhibition turn out when `Cc1ccc(-c2nc(N)n(C(=O)c3cccnc3)n2)cc1` was run?
A: 0%

Q: `COc1ccc2c(C(=O)CN(C)C3CCCCC3)c[nH]c2c1` was tested. Which inhibition did it give?
A: 0%

Q: `COc1cccc(N2CCN(CC(=O)c3c[nH]c4ccc(OC)cc34)CC2C)c1` (stereo not drawn) was tested. Which inhibition did it give?
A: 2%

Q: For `O=C(CSc1nc2ccsc2c(=O)n1NC(=O)c1ccccc1)Nc1nccs1`, which inhibition is on record?
A: 0%

Q: `O=C(c1cccnc1)N1CCc2ccccc21` was tested. Which inhibition did it give?
A: 3%

Q: Which inhibition does the source give for `Nc1nc(Nc2ccc(Cl)cc2Cl)nc(C(F)(F)F)n1` here?
A: 0%

Q: For `Oc1cccc2ccc(Nc3ccccn3)nc12`, which inhibition is on record?
A: 8%

Q: Which inhibition does the source give for `COc1ccccc1CN(Cc1nc2ccccc2c(=O)[nH]1)C(=O)Nc1ccccc1` here?
A: 0%

Q: With `O=C(CC(C(=O)N1CCc2ccccc21)n1ccnc1)NCc1cccnc1` (stereo not drawn) as the compound, how does the inhibition read?
A: 0%

Q: For `O=C(Cn1cc2c(n1)CCCCC2)N1CCc2ccccc2C1`, which inhibition is on record?
A: 0%

Q: With `C[C@]12C[C@H](O)[C@H]3[C@@H](CCC4=CC(=O)CC[C@@]43C)[C@@H]1CC[C@@H]2C(=O)CO` as the compound, how does the inhibition read?
A: 0%
